Measured values reported in PubChem BioAssay.
Active and inactive are the calls of the source.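 Rule for the calls: active = inhibition above 20% together with a positive visual image hit; inconclusive = visual image hit but inhibition not above 20%; inactive = no visual image hit.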

Assay: inhibitors of TNFa-induced NFkB p65 translocation, primary screen, imaging, HUVEC, MLSMR starter and 10KST1 sets (AID 438);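 note: compound added about 3h40 before a 20 min TNFalpha stimulation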;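 for inhibition: signal is the nuclear over cytoplasmic p65 intensity ratio per well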
Details: HUVEC TNFa-induced p65 nuclear translocation; cell count: measured here: nuclei count (cytotoxicity indicator), at 2.08 µM; inhibition: at 2 µM, stronger effect = higher value, 0% TNFa-plus-vehicle, 100% no-TNFa wells

| Compound | cell count | inhibition |
| --- | --- | --- |
| CCOC(=O)N1CCN(C(=O)c2cccn3c(=O)c4sccc4nc23)CC1 | 502 | 1.1% (inactive) |
| O=C(c1cc2ccccc2oc1=O)N1CCN(c2ccc(N3CCOCC3)nn2)CC1 | 490 | -6.9% (inactive) |
| CCc1cccc(NC(=O)CCc2nc(-c3cccs3)no2)c1 | 681 | 11.3% (inactive) |
| O=C(C1CC1)N1CCc2cc(Br)cc(S(=O)(=O)N3CCOCC3)c21 | 300 | 2.2% (inactive) |
| CCOCCCNC(=O)C1CCCN(S(=O)(=O)CC)C1 (stereo not drawn) | 630 | -36% (inactive) |
| C/C(N)=C(/C#N)C(=O)COC(=O)CCSc1ccccc1 | 422 | 3.1% (inactive) |
| CCCOc1ccc(N2CC(C(=O)Nc3ccc4c(c3)OCO4)CC2=O)cc1 (stereo not drawn) | 520 | -5% (inactive) |
| CCC(C)Nc1nc2c(c(=O)n(C)c(=O)n2C)n1Cc1ccc(F)cc1 (stereo not drawn) | 436 | 14.8% (inactive) |
| COc1ccc2cc(C(c3nnnn3C3CCCCC3)N3CCCCCC3)c3nnnn3c2c1 (stereo not drawn) | 828 | -6.7% (inactive) |
| O=C(Nc1cccnc1)Nc1ccccn1 | 571 | -4.3% (inactive) |
| O=C(NC1CCCCC1)c1cc2nc(-c3ccco3)cc(C(F)(F)F)n2n1 | 455 | -5.7% (inactive) |
| O=C(CCN1C(=O)COc2ccccc21)NCCN1CCN(c2cccc(Cl)c2)CC1 | 597 | -3.6% (inactive) |
| CCCc1cc(=O)[nH]c(SCc2ccccc2)n1 | 651 | 6.7% (inactive) |
| CC(CCc1ccco1)NC(=O)Cn1ncc2c1-c1ccccc1OC2 (stereo not drawn) | 762 | -3.2% (inactive) |
